Data on 36 compounds can be found in PubChem BioAssay AID2113 (National Center for Advancing Translational Sciences (NCATS), 2009).

Where “and” joins values, the source holds several entries; their conditions need not be identical. Equal values may be shown once. Results filed as inconclusive are left out. Entries that show only a call come without a potency. Calls of active or inactive are those of the source. Calls come from the whole dose curve; as a rule, active = well fitted curve in either direction with a large enough effect; inconclusive = small, poorly fitted or top-dose-only effect; inactive = no such curve, though single readings can be large or run the other way.
Potency is the fitted concentration of half-maximal effect.

The target in this assay is Lysosomal alpha-glucosidase (Homo sapiens) (UniProt P10253). The assay is described as follows: Confirmation of Inhibitors and Activators of Human alpha-Glucosidase From Spleen Homogenate.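 For potency: fluorescence of 4-methylumbelliferone released from a fluorogenic glucopyranoside substrate at pH 5.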 Conditions: alpha-glucosidase enzyme activity; series mostly up to 60.5 µM. The gist of the method:
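Compounds titrated against spleen-homogenate alpha-glucosidase, pH 5.0, 1 mM 4-MU-glucoside substrate, 37 C for 40 min. Fluorescence after pH 10 stop, normalised to no-enzyme and enzyme controls; Hill-equation AC50.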
On to `COc1ccc(/C=C/c2nnc(NC(=O)CSc3ccc(Cl)cc3)s2)cc1`, for which the Potency entry was “inactive”.

`O=c1[nH]cc(C#Cc2ccccc2)c2ncncc12`: the Potency entry is “inactive”.

With `CC(=O)c1ccc(N2CCN(S(=O)(=O)c3ccc4c(c3)CC(=O)N4)CC2)cc1`, the Potency is 1.03 µM [inhibitor] (active) and 520 nM [inhibitor] (active) and 2.06 µM [inhibitor] (active).

With `COc1cccc2cc(-c3nc4c(s3)CCc3ccccc3-4)c(=O)oc12`, the Potency entry is “inactive”.

Take `COc1ccc(CCN2CNc3c(c(=O)n(C)c(=O)n3C)C2)cc1OC`: the Potency entry was “inactive”.

As to `CCCN1CNc2c(c(=O)[nH]c(=S)n2CCc2cc(C)ccc2C)C1`, the Potency was 8.91 µM (active).

For `CCCN1CNc2c(c(=O)[nH]c(=O)n2CCc2ccc(OC)c(OC)c2)C1`, the Potency is 17.8 µM (active).

On to `Cc1ccc(N2CCN(S(=O)(=O)c3ccc4c(c3)CC(=O)N4)CC2)cc1`, for which the Potency result was “inactive”.

On to `N#Cc1cccc(S(=O)(=O)N2CCOCC2)c1`, for which the Potency result was “inactive”.

As to `CCc1ccc(-c2nc(-c3cc4ccc(O)cc4oc3=O)sc2C)cc1`, the Potency entry was “inactive”.

Regarding `COC(=O)c1ccccc1S(=O)(=O)N1CCOCC1`, the Potency result was “inactive”.

As for `Cc1sc(-c2cc3ccccc3oc2=O)nc1-c1ccc(Cl)cc1`, the Potency entry was “inactive”.

Consider `Cc1ccccc1-n1c(N)cc(=O)[nH]c1=S`, for which the Potency result was “inactive”.

As for `Cn1c2c(c(=O)n(C)c1=O)CN(CC1CCCO1)CN2` (stereo unspecified), the Potency entry was “inactive”.

For `CCc1sc(-c2cc3cccc(OC)c3oc2=O)nc1-c1cc(C)ccc1C`, the Potency is 15.8 µM (active).

On to `Cc1ccc(C(=O)c2sc3c(c2N)c(=O)[nH]c(=O)n3CCc2ccccc2)cc1`, for which the Potency result was “inactive”.

`CN(C)C=Nc1nc2ccccc2nc1N1CCCC1`: the Potency result was “inactive”.

With `CCOC(=O)c1ccc(NC(=O)c2ccccc2)cc1`, the Potency result is “inactive”.

`CC(C)(C)OC(=O)NCCCC[C@H](NC(=O)c1[nH]cnc1C(=O)Nc1ccc(CNC(=O)OC(C)(C)C)cc1)C(=O)OC(C)(C)C`: the Potency entry is “inactive”.

With `CCN(CC)S(=O)(=O)c1ccc2c(c1)C(=NNc1ccccc1)c1cc(S(=O)(=O)N(CC)CC)ccc1-2`, the Potency entry is “inactive”.

`O=C1Cc2cc(S(=O)(=O)N3CCN(c4cccc(C(F)(F)F)c4)CC3)ccc2N1`: the Potency was 18.8 µM [inhibitor] (active).

For `O=C(O)Cc1sc(-c2cc3ccccc3oc2=O)nc1-c1ccc(-c2ccccc2)cc1`, the Potency entry was “inactive”.

On to `C[C@H](NC(=O)/C(C#N)=C/c1ccc(O)c(O)c1)c1ccccc1`, for which the Potency result was “inactive”.

Consider `CCCN1CNc2c(c(=O)[nH]c(=S)n2CCc2c(C)cccc2C)C1`, for which the Potency result was “inactive”.

In the case of `O=c1oc2ccc(Br)cc2cc1-c1nc2c(s1)CCc1ccccc1-2`, the Potency entry is “inactive”.

Turning to `CC(=O)N1CCN(S(=O)(=O)c2ccc3c(c2)CC(=O)N3)CC1`, the Potency is 29.8 µM [inhibitor] (active).

With `CCCCn1c(N)c(NCC)c(=O)[nH]c1=O`, the Potency result was “inactive”.

On to `CC1OC(OC2C(CO)OC(OC3C(CO)OC(O)C(O)C3O)C(O)C2O)C(O)C(O)C1NC1C=C(CO)C(O)C(O)C1O` (stereo unspecified), for which the Potency entry was “inactive”.

Turning to `COc1ccc(Cc2nnc(NC(=O)CSc3ccc(Cl)cc3)s2)cc1`, the Potency result is “inactive”.

Regarding `O=S(=O)(c1ccccc1)N1CCNCC1`, the Potency result is “inactive”.

On to `CCSc1nc(=S)n(CC)c(C)c1C(C)=O`, for which the Potency entry was “inactive”.

In the case of `CC/C(=C(\c1ccccc1)c1ccc(OCCN(C)C)cc1)c1ccccc1`, the Potency entry was “inactive”.

As to `CCOC(=O)c1c(-c2ccc(-c3ccccc3)cc2)csc1NC(=O)CCN1CCOCC1`, the Potency result is “inactive”.

For `C=CCCCCCCCCCCCc1ccco1`, the Potency result was “inactive”.

Regarding `CCCCCCc1cc2cc(C(=O)NC)c(=N)oc2cc1O`, the Potency result was “inactive”.

Turning to `CCCN1CNc2c(c(=O)[nH]c(=S)n2CCc2cccc(OC)c2OC)C1`, the Potency was 15.8 µM (active).
